NRP1-CendR mod – modulators of CendR peptide binding to NRP-1, primary screen, biochemical, fluorescence polarization, uHTS. FAM-RPARPAR peptide binding to NRP-1. inhibition, % at 25 µM. actives 0.85% (n = 360,000). AID 602438, 2012;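 active = inhibition or corrected inhibition above about 18%, plus a signal ratio from 0.5 to 1.5, limit read from the data, passing the limit was not always enough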
A3G deaminase – APOBEC3G DNA deaminase inhibitors, primary screen, biochemical, fluorescence, single-stranded DNA substrate, uHTS; AID 493012, 2011; recombinant A3G, ssDNA deamination FAM/TAMRA fluorescence; DNA dC->dU-editing enzyme APOBEC-3G (Homo sapiens), Q9HC16; actives 0.28% (n = 330,000); inhibition, % at 20 µM;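 active = inhibition of at least 40% at 20 µM, with no more than 30% in the related APOBEC3A deaminase screen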;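 also: plate controls were DMSO wells with A3G for no effect and wells lacking A3G enzyme for full effect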
Target sequence (Q9HC16 whole entry, looked up): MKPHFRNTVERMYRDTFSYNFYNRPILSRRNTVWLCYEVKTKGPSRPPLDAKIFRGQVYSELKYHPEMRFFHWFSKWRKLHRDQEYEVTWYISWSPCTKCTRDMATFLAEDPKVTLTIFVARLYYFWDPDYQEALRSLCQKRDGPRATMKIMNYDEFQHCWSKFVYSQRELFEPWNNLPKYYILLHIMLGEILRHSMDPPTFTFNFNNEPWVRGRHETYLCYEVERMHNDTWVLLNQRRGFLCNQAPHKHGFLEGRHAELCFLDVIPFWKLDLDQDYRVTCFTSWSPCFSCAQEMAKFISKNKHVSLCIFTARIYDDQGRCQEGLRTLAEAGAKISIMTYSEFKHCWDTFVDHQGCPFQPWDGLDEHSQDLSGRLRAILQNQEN
ALR inh – inhibitors of human ALR sulfhydryl oxidase, primary screen, biochemical, H2O2 detection, HRP-luminol luminescence, single point; purified ALR, DTT oxidation; inhibition, % (no concentration beside the values); actives 3.8% (n = 290,000); AID 485317, 2010;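 active = mean replicate inhibition above about 79%, with every replicate also reaching it, limit read from the data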
M18AAP inhibitor – PfM18AAP inhibitors, malaria aminopeptidase, primary screen, biochemical, QFRET, recombinant enzyme; actives 1.2% (n = 290,000); inhibition, % at 7.35 µM; H-Glu-NHMec fluorogenic cleavage; M18 aspartyl aminopeptidase (Plasmodium falciparum 3D7);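 active = inhibition above the campaign mean inhibition over all tested compounds plus 3 SD, cut at about 28% in these data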;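 also: 0% = plate median of test compound wells and 100% = 2 mM ZnCl2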
APOBEC3A inh – APOBEC3A ssDNA deaminase inhibitors, primary screen, selectivity assay for APOBEC3G inhibitor project, biochemical, FAM/TAMRA oligo cleavage fluorescence. DNA dC->dU-editing enzyme APOBEC-3A (Homo sapiens), P31941. recombinant A3A, FAM/TAMRA ssDNA deamination fluorescence. inhibition, % at 20 µM. actives 0.41% (n = 330,000);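 active = at least 40% inhibition at 20 µM here, with at most 30% in a related deaminase screen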;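 also: plate controls were A3A with DMSO for no effect and wells lacking A3A enzyme for full effect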
Yeast superoxide – reduction of superoxide in aged yeast, primary screen, HTS; actives 0.18% (n = 330,000); S. cerevisiae aged cells, superoxide DHE fluorescence; hits give low values; AID 2690, 2010; superoxide response (% of plate mean), % at 10 µM;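 active = superoxide response under a set limit, about three screen SD below normal, cut at about 65% in these data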;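 also: yeast aged for seven days with compound at 30 °C before DHE staining; 100% = average MFI of all compound-treated wells on the plate with controls excluded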
An asterisk follows results filed as active; · = no result given. In the library only some 5.2% were active in any assay of this set; here they are far more common.

SMILES | NRP1-CendR mod | A3G deaminase | ALR inh | M18AAP inhibitor | APOBEC3A inh | Yeast superoxide
COc1ccc(-c2csc(Nc3cccnc3)n2)cc1 | 24.8* | -3.2 | 4.7 | 10.9 | -1.6 | 92.8
Cc1ccc(-c2cn3c(n2)SCC3)cc1 | 13.0 | 2.3 | 98.5* | -3.6 | 2.9 | 92.3
Cc1ccc2nccc(C(=O)N3CCCC(Nc4ccc(C)c(C)c4)C3)c2c1 (stereo not given) | 4.2 | -5.8 | 98.9* | 16.0 | -9.4 | 79.7
CCc1ccccc1N/N=C(/C)c1c(O)cc(C)oc1=O | 7.0 | -0.4 | 98.1* | -9.0 | 0.8 | 103.7
O=C(NCc1ccc(F)cc1)C(C(=O)NCc1ccc(F)cc1)c1ncc(C(F)(F)F)cc1Cl | 0.9 | -5.6 | -4.8 | -0.6 | 1.8 | 97.1
CN(C(=O)COc1ccccc1C(=O)NCc1ccccc1)C1CCS(=O)(=O)C1 (stereo not given) | 9.1 | 0.5 | · | · | -5.5 | ·
CC1(C)CC(=O)C(C=Nc2ccc(O)cc2)=C(O)C1 | 9.7 | -2.6 | 99.1* | 5.4 | -2.0 | 93.0
CC(=O)Nc1ccc(C2CC(c3ccc(Cl)cc3)=NN2c2ccccc2)cc1 (stereo not given) | -5.3 | -11.7 | -1.3 | -0.3 | -4.2 | 106.5
CC1CCCC(C)N1/N=C/c1cc(Br)c(O)c(Br)c1 (stereo not given) | · | -4.4 | 9.4 | 1.7 | -1.8 | 114.4
Cc1csc(NC(=O)CSc2ncnc3c2cnn3-c2ccccc2Cl)n1 | 4.1 | -0.9 | 99.1* | -5.1 | 4.6 | 85.1
Cc1ccn2c(NC3CCCC3)c(-c3ccncc3)nc2c1 | 7.5 | -3.1 | 98.4* | 2.1 | 2.9 | 104.5
CCN(CCNC(=O)C1CCN(Cc2nc(-c3cccc(Cl)c3)oc2C)CC1)c1ccccc1 | 4.1 | -5.0 | 98.5* | 10.0 | -4.3 | 99.0
Cc1ccc(C)c(NC(=O)CCC(=O)N/N=C/c2ccc3c(c2)OCO3)c1 | 0.6 | 1.2 | -6.2 | 1.1 | 1.4 | 109.2
Cc1ccc(N=C(NO)c2nonc2N)cc1 | -6.7 | -2.4 | 91.9* | 3.0 | -2.2 | 90.7
CCOc1ccc(CSC2=NCCN2)cc1[N+](=O)[O-] | -6.5 | -5.9 | 99.1* | 1.7 | -1.0 | 102.5
Cc1c(C#N)c(NC(=O)CCl)n(Cc2ccccc2)c1C | -13.8 | -9.7 | 96.1* | 11.0 | -6.0 | 89.1
Cc1ccc(N(CC(=O)Nc2ccccc2C(=O)NCc2ccco2)S(=O)(=O)c2ccccc2)cc1C | -4.5 | -0.4 | 96.4* | -0.3 | 0.3 | 82.7
CCOC(=O)C(C(=O)NCc1ccc(F)cc1)c1ncc(C(F)(F)F)cc1Cl (stereo not given) | 24.7* | -2.9 | -16.5 | 4.6 | -0.8 | 95.4
CC(=O)Nc1cccc(NC(=O)CSc2nccn2Cc2ccco2)c1 | 13.1 | 2.5 | 99.0* | -3.6 | -0.5 | 102.0
COC(=O)CCCC[C@H]1SC[C@H]2NC(=O)N[C@]21O | · | -8.9 | 2.2 | 2.5 | -5.5 | 90.4
CCn1c(=O)n(CC)c2cc(N)ccc21 | -1.4 | -10.9 | 97.9* | 5.7 | -4.8 | 98.5
COc1ccccc1N1CCN(C(=O)c2cc3cc(Br)ccc3oc2=O)CC1 | 1.2 | -3.4 | -2.5 | 4.4 | -3.8 | 82.1
CN(C)/C(=N\S(=O)(=O)c1ccc(F)cc1)c1ccccc1 | 3.5 | -2.1 | 6.1 | 6.6 | 0.6 | 89.0
COc1ccc(C(=O)n2nc(C)cc2C)cc1Br | 4.7 | -5.5 | -9.7 | 6.8 | -2.2 | 93.2
CCc1ccccc1N(CC(=O)N/N=C/c1ccc(OC(=O)OC)c(OC)c1)S(C)(=O)=O | 17.3 | -3.4 | 37.1 | -4.6 | 1.0 | 112.0
COc1ccc([C@@H]2[C@H]3CN(C(C)=O)CC=C3C(C#N)=C(N)C2(C#N)C#N)c2ccccc12 | -17.3 | · | · | 3.5 | · | ·
